Screen size: about 190,000 compounds; about 1,700 (0.89%) were called active. The entries come from a sample that favours actives as a whole. Values without a mark were called inactive.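 Rule for the calls: active = inhibition above the mean inhibition across all screened compounds plus 3 SD (cut at about 44% in these data); inactive = the rest.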

A short description of the assay: blockers of STAT3 transcriptional signaling – U3A cells, luciferase, luminescence, MLSCN library, primary screen (AID 862).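 Note: 0% = DMSO only wells and 100% = 100 µM nifuroxazide control wells.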 The settings on record: IL-6 STAT3-luciferase reporter, at 5.5 µM, active compounds read high, host cell line lacks STAT1. A general note: A reporter such as luciferase makes a cellular process visible.
In the case of `COC(=O)CCNC(=O)c1ccc2[nH]c(C)c(C)c2c1`, the inhibition was 11%.
Under `Cc1cc(NC(=O)CSc2nc3c(cc2C#N)CCCCC3)no1` stands -1.5%.
For `Cn1c(SCC(=O)Nc2ccc(Br)cc2F)nnc1-c1ccco1` the value was 7.9%; for `O=C(CSc1nc2ccccc2c(=O)n1CCCO)N1CCc2ccccc21`, 12.6%.
For `CN(/C(=N/S(=O)(=O)c1cccs1)c1ccccc1)c1ccc(O)cc1` the value was -3.2%.
Consider `c1ccc2c(CSCc3nc4ccccc4[nH]3)cccc2c1`, for which the inhibition was 4.1%.
As for `O=C(Nc1ccc2cn[nH]c2c1)c1ccc(S(=O)(=O)N2CCOCC2)cc1`, the inhibition was -32.5%.
Under `O=C(Oc1ccccc1)c1ccc2nccnc2c1` stands 2.6%; under `CCN1CCN(CC(=O)c2cc(OC)c(OC)c(OC)c2)CC1`, 11.2%.
Under `C=CCn1c(C)cc(C2=NNC(=NCC)SC2)c1C` stands 108% (active); under `CC1CCN(c2ccc(C(=O)Nc3nnc(C4CC4)s3)cc2[N+](=O)[O-])CC1`, -3%.
`CCCN(CC(=O)Nc1ccc(C(N)=O)cc1)CC(=O)Nc1ccccc1C`: the inhibition was 3.9%.
Under `CC(C)C(=O)Nc1ccc2c3c(cccc13)CC2` stands 1.8%.
Consider `Cc1ccc(S(=O)(=O)N(C)C)cc1NC(=O)COC(=O)c1c(C)noc1C`, for which the inhibition was 6.4%.
For `OCCCC1CCCCN1Cc1nc(Cc2ccccc2Cl)no1` (stereo unspecified) the value was 4.3%; for `Cc1cc(C(=O)NNC(=O)c2cccc(S(=O)(=O)N3CCOCC3)c2)c2ccccc2n1`, 10%.
Under `O=c1c2ccccc2nc2n1C(CSCc1cccc(C(F)(F)F)c1)CS2` (stereo unspecified) stands 49.3% (active); under `O=S(=O)(NC1CC1)c1ccc2c3c(cccc13)CC2`, 11.9%.
For `CC(C)c1nc(-c2ccccn2)no1`, the inhibition was -0.3%.
Under `Cc1ccc(S(=O)(=O)NCc2csc(C)n2)c(C)c1` stands -8.4%; under `CN(CCc1ccccn1)C(=O)CCC1CCCN(Cc2ccccc2OC(F)F)C1` (stereo unspecified), 4.3%; under `O=C(Nc1ccc(N2CCN(C(=O)c3cccs3)CC2)cc1)c1cccnc1Cl`, 1.7%.
Under `O=[N+]([O-])c1cc(S(=O)(=O)N2CCCC2)ccc1NN=C1CCCC1` stands 8.3%; under `Cc1cc(C2=NNC(=Nc3ccc(S(=O)(=O)N4CCOCC4)cc3)SC2)c(C)n1CC1CCCO1` (stereo unspecified), -0.3%; under `Cc1ccc(OCC(=O)Nc2ccc(S(=O)(=O)Nc3ccccn3)cc2)cc1`, 4.3%.
In the case of `CCN(/N=C/c1ccc(N(C)C)cc1)c1nc2ccccc2[nH]1`, the inhibition was 1.9%.
As to `O=c1[nH]c(CN2CCOCC2)nc2cc(Cl)ccc12`, the inhibition was 4.9%.
Under `O=C(Nc1cccnc1)c1cccc(S(=O)(=O)N2CCCC2)c1` stands 6.6%.
`CCc1cc2c(SCC(=O)Nc3ncc(Cl)c(C)c3Cl)ncnc2s1`: the inhibition is -5.3%.
Turning to `O=C(COC(=O)c1ccc(O)cc1)Nc1nccs1`, the inhibition is -5.6%.
On to `O=C1CCCC(O)=C1N=Nc1ccc2ncsc2c1`, for which the inhibition is -0.2%.
For `CCOC(=O)C(C)Sc1nc2ccccc2c(=O)n1CC1CCCCC1` (stereo unspecified) the value was -5.1%.
For the compound `O=C(N/N=C/c1ccccc1O)/C(=C/c1ccccc1)CCO`, the inhibition is 3.8%.
`Cc1nc(CNS(=O)(=O)c2ccc(Oc3ccccc3)cc2)cs1`: the inhibition is 54% (active).
Take `CC(=O)N1CCc2cc(Br)cc(S(=O)(=O)CCC(=O)Nc3c(C)n(C)n(-c4ccccc4)c3=O)c21`: the inhibition was -1.8%.
Take `Cc1cccc(NC(=O)c2cc([N+](=O)[O-])ccc2N2CCN(C)CC2)c1`: the inhibition is 6.2%.
For `CCOc1ccc(OCc2cccc(C(=O)N(CC)CC)c2)cc1` the value was 70.7% (active); for `Cc1ccc(-c2nnc(-c3ccc(NC(=O)c4cccs4)cc3)o2)cc1`, 11.8%.
Under `CC(=O)Nc1ccc(C(=O)CSc2nnc(Cc3ccccc3)o2)cc1` stands 0.2%; under `Cc1ccc(NC(=O)Cn2nc(C)c3ccccc3c2=O)c(C)c1`, 9.7%; under `O=C1NC(=Nc2ccc(Cl)cc2)SC1Cc1cccc(Cl)c1Cl` (stereo unspecified), 0.2%.
For `CCc1ccc2oc(-c3ccc(N)cc3)nc2c1` the value was 79.6% (active).
With `S=c1[nH]nc(Nc2ccccc2)s1`, the inhibition is 12%.
`CC(C)Cn1c(N)c(C(=O)COC(=O)CN2C(=O)C3CC=CCC3C2=O)c(=O)n(C)c1=O` (stereo unspecified): the inhibition is 30.1%.
Under `O=C(Nc1nc(-c2ccc3c(c2)OCO3)cs1)c1ccncc1` stands 64.6% (active); under `COc1cc2c(cc1O)[C@H](Cc1ccc(Oc3cc(C[C@@H]4NCCc5cc(OC)c(O)cc54)ccc3O)cc1)NCC2`, -0.3%.
Regarding `CCOc1ccc(NC(=O)CC2C(=O)N(c3ccccc3)C(=O)N2CCOC)cc1` (stereo unspecified), the inhibition was -0.8%.
Under `CN(C)CCNC(CC(=O)Nc1ccc(Cl)c(Cl)c1)C(=O)O` (stereo unspecified) stands 5.8%.
In the case of `CC[C@H]1CN2CCc3cc(OC)c(OC)cc3[C@@H]2C[C@@H]1C[C@H]1NCCc2cc(OC)c(OC)cc21`, the inhibition was 101% (active).
As to `Cn1c(SCC(=O)N2CCCc3ccccc32)nc2ccccc2c1=O`, the inhibition is 62.3% (active).
Under `Cc1cccc(OCCNC(=S)NC(=O)c2cccnc2)c1` stands -5%; under `COc1ccc2nc(Nc3nc4cc5c(cc4s3)OCCO5)sc2c1`, 10.2%; under `CCCc1ccc(-c2csc(NC(=O)Cc3cccs3)n2)cc1`, 43.7% (active).
Under `Cc1ccc(NC(=O)Nc2nnc(-c3ccncc3)s2)cc1` stands 9.8%; under `COc1cccc(C(=O)Nc2ccc(NC(=O)c3ccco3)cn2)c1`, 12.2%.
On to `Cc1cc(C)c2c(n1)sc1c(=O)n(-c3ccccc3)c(=O)[nH]c12`, for which the inhibition is 1.2%.
Under `O=C(COC(=O)CCc1ccc(S(=O)(=O)N2CCOCC2)cc1)Nc1cccc(Cl)c1` stands -7.6%.
For `COC(=O)c1sc(NC(=O)c2csc3c2CCCC3)nc1C` the value was -15.5%; for `c1ccc2[nH]c(-c3nc4ccccc4[nH]3)nc2c1`, 44.2% (active); for `O=C(Nc1nc(-c2ccncc2)cs1)C1COc2ccccc2O1` (stereo unspecified), 22.6%.
Under `Cc1ccc(-n2ncc3c(N4CCN(c5ccc(F)cc5)CC4)ncnc32)c(C)c1` stands 69.6% (active).
Regarding `Cc1ccc(F)cc1NC(=O)Cc1nn(C)c(=O)c2ccccc12`, the inhibition was 56.3% (active).
Regarding `c1csc(-c2nc(-c3ccncc3)no2)c1`, the inhibition is 16.8%.
Regarding `COc1ccc(C(=O)CSc2nnc(-c3ccco3)o2)cc1`, the inhibition is 2.9%.
With `Cc1cc(=O)[nH]c(N/N=C/c2c(C)nn(-c3ccccc3Cl)c2Cl)n1`, the inhibition was 7.1%.
For `Oc1ccccc1C=NC1CCCCC1N=Cc1ccccc1O` (stereo unspecified) the value was 5.7%; for `COc1nc(-c2ccc(Cl)cc2)ccc1-c1noc(-c2cccs2)n1`, -4.2%; for `Cc1cccc2c(=O)n3c(nc12)CCCCC3`, 2.1%.
Under `COc1ccccc1CNC(=O)c1ccc(SC)cc1OC` stands 11.4%; under `COc1ccc(-c2csc(Nc3ccccn3)n2)cc1`, 51.5% (active).
`Cc1ccc(S(=O)(=O)Nc2ccc3ncccc3c2)cc1`: the inhibition is 49.6% (active).
Under `Cn1cc([N+](=O)[O-])c(C(=O)Nc2cnn(Cc3ccc(F)cc3)c2)n1` stands 36.8%; under `c1coc(CNc2ncnc3ccccc23)c1`, 61.2% (active).
For `CC(C)Cn1c(N)c(C(=O)NCc2cccs2)c2nc3ccccc3nc21` the value was -8.7%.
On to `CC(C)CNC(=O)C(=O)NCc1ccccc1`, for which the inhibition is -0.6%.
Regarding `CCOc1ncccc1C(=O)OCc1cn2cc(Cl)ccc2n1`, the inhibition was 12.3%.
As for `O=C(O)c1ccc(N/N=C/c2cn(-c3ccccc3)nc2-c2cccs2)cc1`, the inhibition is 1%.
As for `c1ccc(-c2noc(-c3cccs3)n2)nc1`, the inhibition is 43.8% (active).
Under `Cc1cc(C(=O)CSc2nc(N)cc(=O)[nH]2)c(C)n1CCc1ccc(Cl)cc1` stands 43.7% (active); under `Cc1[nH]c2ccccc2c1C(=O)COC(=O)c1c(-c2ccccc2)noc1C`, -1.9%.
Under `CCN(CC)C(=O)c1ccc(O)c(OC)c1` stands -3%.
For `COC(=O)c1sc(NC(=O)c2ccc(OC)cc2OC)nc1C`, the inhibition was 86% (active).
Regarding `Cc1ccccc1NC(=O)CN1C(=O)N/C(=C\c2cccn2-c2cccc(C(=O)O)c2)C1=O`, the inhibition is 6%.
On to `NC(=O)Cc1nc2scc(-c3ccc(Cl)cc3)c2c(=O)[nH]1`, for which the inhibition is 16%.
For `O=C(Nc1ccc(Cl)cn1)c1ccc2c(c1)OCCO2` the value was 70.2% (active); for `COc1ccc(/C=C/C(=O)c2ccc(NS(=O)(=O)c3ccc(C)cc3)cc2)cc1O`, -5.1%; for `Cc1nc2ccccc2cc1O`, -75.4%.
For `O=C(NCC1COc2ccccc2O1)C1(c2ccccc2)CCCC1` (stereo unspecified) the value was 9.6%; for `CCSc1nnc(NC(=O)c2ccc(C)cc2)s1`, 60.6% (active); for `c1ccc(Nc2nc(-c3ccncc3)cs2)nc1`, 9.9%.
For `COc1ccc(C2=NOC3(CC(=O)N(c4ccc(C)cc4)C3=O)C2)cc1` (stereo unspecified) the value was 0%.
Take `CCC(=O)/C=C1\Sc2ccccc2N1CC`: the inhibition was 20.7%.
For the compound `Cc1cccc(CSc2nnc(Cn3c(=O)sc4ccccc43)n2C)c1`, the inhibition was 5%.
`Cc1ccc(NC(=O)NNC(=O)c2sccc2-n2cccc2)cc1`: the inhibition was -2.5%.
In the case of `COC(=O)COc1ccc(S(=O)(=O)Nc2ccc(NC(C)=O)cc2)cc1`, the inhibition was -2%.
Under `CC(Sc1nc(-c2ccccc2)cc(C(F)(F)F)n1)C(=O)Nc1ccc2c(c1)OCO2` (stereo unspecified) stands -2.7%; under `Cc1csc(=Nc2ccccc2)n1CCO`, 5.8%.
For `COc1ccc(C(=O)/C=C/Nc2ccccn2)cc1`, the inhibition was 97.2% (active).
Regarding `CC(=O)NC(=S)NNC(=O)c1ccc(Br)cc1`, the inhibition was -0.5%.
For `CCC(=O)Oc1cccc(C(=O)Nc2ccc(-c3nnc(-c4ccco4)o3)cc2)c1` the value was 11.2%; for `OCCC1CN(Cc2ccc(Oc3ncccn3)cc2)CCN1CCc1ccccc1` (stereo unspecified), 4.1%.

The term inhibition denotes the relative decrease from the control value, in per cent.

For the origin of these results see PubChem BioAssay AID862 (The Scripps Research Institute Molecular Screening Center, 2007).
